Values joined by “and” are separate entries in the source; they are usually repeats but may differ in a detail not shown here. Equal values may be shown once. Out of some 410,000 compounds screened, about 18,000 (4.4%) were called active. Inconclusive results (about 7%) are left out. The sample holds actives, similar compounds and a random draw of the others, so the mix is not that of the screen. Rule as the data show it: active = activity change below about -60%; inconclusive = no clear call, values can overlap the other calls; inactive = above about -39%.
% is scaled to controls: 0 for no effect and ±100 for the full control effect.

The nature of the test: qHTS Assay for inhibitors of the human cytomegalovirus (HCMV). As to conditions: HFF cells, HCMV-luciferase reporter, 72 h; at 57.5 µM; active compounds read low. The essentials: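 HFF cells seeded 16 h at 37C, treated with compounds, infected with luciferase-reporter HCMV at MOI 1 PFU/cell; luciferase read at 72 h post infection, normalized to buffer-only and Salinomycin controls.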
(qHTS replaces the single test concentration by a dilution series.)
`COC(=O)c1ccc(/C=N/OCC(=O)Nc2cc(F)ccc2F)cc1`: the activity change, negative = inhibition was 36.6% (inactive).

For the compound `COc1ccccc1OCc1ccc(C(=O)NC(C)c2ccccc2)o1` (stereo not drawn), the activity change, negative = inhibition was 26.2% (inactive). `Cn1c(=O)n(C)c2cc(C(=O)Nc3ccc4c(c3)OCO4)ccc21`: the activity change, negative = inhibition was -96.3% (active).

Turning to `CN(C)Cc1c(C(=O)N/N=C/c2ccccc2OCc2ccc(F)cc2)nnn1-c1nonc1N`, the activity change, negative = inhibition is -6.09% (inactive). With `O=C(CSCc1cnn(-c2ccccc2)c1-n1cccc1)NCc1ccccc1Br`, the activity change, negative = inhibition was -36.4% (inactive). Turning to `Cc1ccc([C@H]2C[C@H](O)[C@@H](n3cc(COC(=O)c4ccccc4)nn3)CN2CC2CCCCC2)cc1`, the activity change, negative = inhibition is -100% (active).

In the case of `COc1ccc(-c2cnc(SCCNC(=O)c3ccc4c(c3)OCO4)[nH]2)cc1`, the activity change, negative = inhibition was -28.5% (inactive). Consider `Cc1ccc(NC(=O)CN2C(=O)CC(C)Sc3ccccc32)c(C)c1` (stereo not drawn), for which the activity change, negative = inhibition was -2.3% (inactive). Next, `CCCCn1c(=N)c(S(=O)(=O)c2ccccc2)cc2c(=O)n3cccc(C)c3nc21`: 12.5% (inactive); `CCOc1cc(/C=N/NC(=O)c2cccc(S(=O)(=O)N3CCOCC3)c2)ccc1OCC(=O)N(C)C`: -10.8% (inactive).

In the case of `CNC(=S)N/N=C/c1ccc(N2CCOCC2)s1`, the activity change, negative = inhibition is 26.5% (inactive). Turning to `Cc1cccc(N2CCN(C(=O)CCn3c(=O)c4cccn4c4cccnc43)CC2C)c1` (stereo not drawn), the activity change, negative = inhibition is 15% (inactive). Next, `CC1CCc2sc(C(=O)NCC(c3ccco3)N3CCCCC3)cc2C1` (stereo not drawn): -61.7% (active). For `CCCc1c(-c2ccccc2F)ncn1Cc1ccccc1OC`, the activity change, negative = inhibition is -31.6% (inactive). Next, `C=CCOC(=O)C1=C[C@@H](c2ccccc2)C[C@@H](OCc2ccc(CO)cc2)O1`: -2.26% (inactive); `Cc1ccc(C)n1-c1nnc(N2CCC(C(=O)NCc3ccccc3Cl)CC2)s1`: -16.5% (inactive); `CCN(CC)c1ccc(/C=N/NC(=O)c2cnccn2)c(O)c1`: -98.7% (active). In the case of `CS(=O)(=O)N(CC(=O)NCc1ccco1)c1ccc2c(c1)OCO2`, the activity change, negative = inhibition was -9.98% (inactive).

Turning to `COc1ccc(NC(=O)c2sc3nc[nH]c(=O)c3c2C)cc1`, the activity change, negative = inhibition was 52.3% (inactive).

Regarding `COc1ccccc1N1CCN(C(=O)c2cc(=O)c3cc(C)cc(C)c3o2)CC1`, the activity change, negative = inhibition is -72.5% (active). Next, `CCOC(=O)C1Cn2c(nc3c(c2=O)C(C)(CC)Cc2ccccc2-3)S1` (stereo not drawn): -19.7% (inactive); `Cc1c(Cl)c([N+](=O)[O-])nn1CCCC(=O)NC(C)c1ccccc1` (stereo not drawn): 46.9% (inactive); `CCOC(=O)C1CCCN(S(=O)(=O)c2cc(-c3cc(C)no3)ccc2OC)C1` (stereo not drawn): -10% (inactive).

As to `O=C(O)CC(SCC(=O)Nc1ccc(Br)cc1)C(=O)O` (stereo not drawn), the activity change, negative = inhibition is -19% (inactive). As to `CCOc1ccc(NC(=S)NC(=O)/C=C/c2ccc(OC)cc2)c([N+](=O)[O-])c1`, the activity change, negative = inhibition is 40.2% (inactive). As to `Cc1ccc(NC(=O)c2oc3ccc(S(=O)(=O)N4CCCCC4)cc3c2C)cc1Cl`, the activity change, negative = inhibition is -4.09% (inactive). In the case of `O=C(C1CCC1)N1C[C@H]2[C@@H](c3ccccc31)[C@@H](CO)N2C(=O)c1ccccc1F`, the activity change, negative = inhibition was 27.8% (inactive).

For the compound `O=C(CCc1ccc(S(=O)(=O)N2CCOCC2)cc1)OCC(=O)c1ccc(Br)cc1`, the activity change, negative = inhibition was 49% (inactive).

For `O=C1Nc2cc(C(=O)N3CCC(N4CCCCC4)CC3)ccc2S/C1=C\c1ccccc1`, the activity change, negative = inhibition was -88% (active). In the case of `Cc1ccc(Cn2nnc3c(=O)[nH]c(C4CCN(S(=O)(=O)/C=C/c5ccccc5)CC4)nc32)cc1`, the activity change, negative = inhibition was 48.5% (inactive). On to `O=C(Nc1ccc(F)cc1)Nc1nnc([C@H]2C[C@H](O)[C@@H](CO)O2)s1`, for which the activity change, negative = inhibition is 30.2% (inactive).

`CCOc1ccc(CNC(=O)CCc2c(C)nn(-c3ccc(N4CCCCC4)nn3)c2C)cc1`: the activity change, negative = inhibition is 17.5% (inactive).

For `CCOc1ccccc1C(=O)NC1(C(F)(F)F)C(=O)Nc2c1c(=O)[nH]c(=O)n2-c1ccc(F)cc1` (stereo not drawn), the activity change, negative = inhibition is -8.54% (inactive). Next, `CCc1ccc(NC(=O)c2cc3c(=O)n(Cc4cccnc4)ccc3nc2C)cc1`: -20.1% (inactive). As for `CC(=O)N1CCC(N(C(=O)Nc2ccc(Cl)cc2)C(C)C)CC1`, the activity change, negative = inhibition is -34.8% (inactive).

In the case of `O=S(=O)(c1ccc(Cl)cc1)c1nnn2c1nc(NC1CCCC1)c1sccc12`, the activity change, negative = inhibition is 21.2% (inactive). With `Cc1ccc(S(=O)(=O)NC2CCCCCC2)cc1C(N)=O`, the activity change, negative = inhibition is -23.9% (inactive). With `O=C(COc1ccc(Cl)cc1)N(Cc1ccco1)Cc1ccco1`, the activity change, negative = inhibition is -22.5% (inactive). For the compound `Cc1ccc(S(=O)(=O)NCc2nc3nc(C)cc(C)n3n2)cc1`, the activity change, negative = inhibition is 14.6% (inactive). For `Cc1ccc(OCCCCN2CCCCC2)c(Br)c1`, the activity change, negative = inhibition was -23.7% (inactive). Turning to `COc1ccc(-c2cc(C(F)(F)F)n3nc(-c4ccccc4)cc3n2)cc1OC`, the activity change, negative = inhibition is -15.9% (inactive). Take `O=C(Nc1ccn(Cc2ccccc2)n1)c1n[nH]c([N+](=O)[O-])c1Cl`: the activity change, negative = inhibition is -0.724% (inactive). Next, `CCN1CCN(c2ncc3c(n2)CC(c2ccccc2O)CC3=O)CC1` (stereo not drawn): -2.14% (inactive). Next, `CCc1ccc(Sc2cc(C(=O)NCCCOC(C)C)c3ccccc3n2)cc1`: -34.7% (inactive). As for `CCCCC12CN3CC(C)(CN(C1)C3c1ccc(O)c(OC)c1)C2=O` (stereo not drawn), the activity change, negative = inhibition was 4.32% (inactive). For `Cc1[nH]c2ccccc2c1C(c1ccccc1)c1cccs1` (stereo not drawn), the activity change, negative = inhibition was -20.6% (inactive). In the case of `Cc1nc2nc(NCc3cccc(Br)c3)[nH]n2c(=O)c1Cc1ccccc1`, the activity change, negative = inhibition is -3.03% (inactive).

On to `Cc1ccc(C)c(OCc2cc(C(=O)N3CCN(c4cnccn4)CC3)no2)c1`, for which the activity change, negative = inhibition was -30.5% (inactive). `O=C(c1ccc2c(c1)N(Cc1ccc(F)cc1)C(=O)c1ccccc1S2(=O)=O)N1CCN(c2ccccn2)CC1`: the activity change, negative = inhibition was -76.7% (active) and -91.8% (active). Consider `NC1=NC(c2cc(F)cc(F)c2)n2c(nc3ccccc32)N1` (stereo not drawn), for which the activity change, negative = inhibition was -1.84% (inactive). Next, `CC(Sc1nnc(COc2ccccc2)n1-c1ccccc1)C(=O)O` (stereo not drawn): -4.35% (inactive); `COC(=O)C1=C(C(=O)OC)[C@@H]2N(C)c3ccccc3[C@@]23C[C@@H](C(=O)OC)N(C(C)=O)C3=N1`: -27% (inactive); `O=S(=O)(NCCc1ccc(Cl)cc1)c1cccs1`: -79.1% (active). Next, `CCOC(=O)N1CCC(NC(=O)c2cnn(-c3cccc(C)c3)c2C2CCN(C(=O)OC(C)(C)C)CC2)CC1`: 0% (active).

As for `CC1C(C)N(C(=O)CCl)c2ccccc2N1C(=O)CCl` (stereo not drawn), the activity change, negative = inhibition was -38.8% (inactive).

Consider `CCC(=O)Nc1ccc2nc(SCC(=O)N3CCc4ccccc43)sc2c1`, for which the activity change, negative = inhibition was 29.6% (inactive).

As for `CCOC(=O)C1=C(c2ccccc2)O/C(=C(/C(=O)OC)C(F)(F)F)S1`, the activity change, negative = inhibition is 34.3% (inactive). For the compound `O=C(NCCc1ccccc1)/C(=C\c1ccc([N+](=O)[O-])cc1)NC(=O)c1ccccc1`, the activity change, negative = inhibition is -102% (active). As for `CCS(=O)(=O)N1CCc2cc(C(=O)NCc3ccc(OC)cc3)ccc21`, the activity change, negative = inhibition was 21.8% (inactive). On to `COc1ccc(OCc2ccc(-c3nc(C#N)c(N4CCN(c5ccccc5)CC4)o3)o2)cc1`, for which the activity change, negative = inhibition was 2.46% (inactive). For `COc1ccc(Cl)cc1CSc1ncn[nH]1`, the activity change, negative = inhibition is -63.2% (active). In the case of `Cc1ccc(CNC(=O)CCc2c(C)nn(-c3ccc(N4CCCC4)nn3)c2C)cc1`, the activity change, negative = inhibition is 19.6% (inactive).

Turning to `Cc1noc(/C=C/c2ccco2)c1S(=O)(=O)N1CCC(C(=O)N2CCc3ccccc32)CC1`, the activity change, negative = inhibition is 47.1% (inactive).

`Cc1nn(-c2ccc(N3CCCCC3)nn2)c(C)c1CCC(=O)NCc1ccccc1F`: the activity change, negative = inhibition was -16.6% (inactive). Consider `CC(C)Oc1ccc(S(=O)(=O)N2CCOCC2)cc1NC(=O)C1CCCC1`, for which the activity change, negative = inhibition is 36.7% (inactive). With `C=CCN1C=C(C(=O)c2ccccc2)C(=O)CC1`, the activity change, negative = inhibition was -25.3% (inactive). Regarding `O=c1cc(CSc2ccccn2)nc(N2CCN(c3ccccc3)CC2)[nH]1`, the activity change, negative = inhibition is 15.5% (inactive).

Consider `Cc1nc2nc(SCC(=O)NC3CCC(C)CC3)nn2c(C)c1Cc1ccccc1Cl` (stereo not drawn), for which the activity change, negative = inhibition was -21.3% (inactive).

Turning to `CCSc1nsc(NC(=O)Nc2cccc(C(C)=O)c2)n1`, the activity change, negative = inhibition is -74.9% (active). Take `COc1ccccc1C(=O)Nc1c(C(=O)N(C)Cc2ccccc2)sc2nc(C)c(Cl)c(C)c12`: the activity change, negative = inhibition was -19.6% (inactive).

As to `COc1cc(/C=C(\C#N)C(=O)Nc2ccc3ccccc3c2)c([N+](=O)[O-])cc1OC`, the activity change, negative = inhibition was 16.2% (inactive). On to `C#CCN(C[C@H]1[C@H](OC(=O)NC2CCCC2)[C@H](OC(=O)NC2CCCC2)C[C@H]2C(=O)N(c3ccccc3)C(=O)[C@@H]12)S(=O)(=O)c1ccc(C)cc1`, for which the activity change, negative = inhibition is -6.21% (inactive). Take `COCC(C)NS(=O)(=O)c1ccc(N2CCCCS2(=O)=O)cc1` (stereo not drawn): the activity change, negative = inhibition was -11.3% (inactive). Turning to `COc1ccc(C(=O)NCC(=O)N/N=C/c2ccc([N+](=O)[O-])s2)cc1OC`, the activity change, negative = inhibition was -92.4% (active). In the case of `Cc1ccc(NC(=O)CN2CCCCC2)c2c1CC(C)(C)O2`, the activity change, negative = inhibition was -63% (active). Next, `Cc1cc(C)c2oc(C(=O)Nc3ccc(S(=O)(=O)N(C)c4ccccc4)cc3)cc(=O)c2c1`: -2.92% (inactive). Next, `CCOC(=O)c1ccc(-c2ccc(/C=C(\C#N)C(=O)Nc3ccc(OCC)cc3)o2)cc1`: 4.93% (inactive); `Cn1c2ccccc2c(=O)c2c(=O)n(Cc3ccco3)c(COc3ccccc3)nc21`: -81.5% (active); `CCOC(=O)C1(Cc2cccc(OC)c2)CCN(C(C)CC(C)(C)O)CC1` (stereo not drawn): 14% (inactive). On to `COc1cccc(CNC(=O)[C@@H]2CCCN2C(=O)[C@@H]2CCCN2C(=O)c2ccccc2)c1`, for which the activity change, negative = inhibition is -2.63% (inactive). As to `CCOC(=O)C1=NOC(Cn2cc(C(C)=O)c(=O)[nH]c2=O)C1` (stereo not drawn), the activity change, negative = inhibition is 10% (inactive). For the compound `Cc1nc(SCC(=O)Nc2ccc(C(=O)O)cc2)n[nH]1`, the activity change, negative = inhibition is -2.57% (inactive). On to `Cc1ccc2nc(N3CCN(c4cccc(Cl)c4)CC3)c3nnnn3c2c1`, for which the activity change, negative = inhibition is -71.6% (active).

Turning to `O=C(CCn1c(=O)c2ccccc2n(Cc2ccc(Cl)cc2)c1=O)NCc1ccc2c(c1)OCO2`, the activity change, negative = inhibition was 10.1% (inactive).

Regarding `O=C(Nc1ccc2nc(SCC(=O)N3CCc4ccccc43)sc2c1)c1ccccc1F`, the activity change, negative = inhibition is 26.3% (inactive).

`CC(=O)N1CCCc2cc(S(=O)(=O)N3CCC(C(=O)NC4CCCCC4)CC3)ccc21`: the activity change, negative = inhibition is 6.82% (inactive). Consider `COc1ccccc1CNC(=O)c1ccc(-n2c(C)cc3c2CCCC3)cc1`, for which the activity change, negative = inhibition was -28.5% (inactive). Take `Cc1ccnc(NC(=O)c2ccc(NC(=O)c3ccco3)cc2)c1`: the activity change, negative = inhibition is -84.7% (active).

Values taken from PubChem BioAssay AID1259415 (National Center for Advancing Translational Sciences (NCATS), 2018).
